Tb PYK inh: qHTS of Trypanosoma Brucei Inhibitors. 0.12% of 410,000 active. TbPYK enzyme, Kinase-Glo Plus ATP luminescence, 45 min. Potency, µM (series often up to 76.8 µM), inactives show at the highest dose activity, negative = inhibition, hits mostly inhibitors. AID 624173, 2012; also: potency is read from the fitted curve at half-maximal effect; % is scaled to controls: 0 for no effect and ±100 for the full control effect; nearly all actives have a fitted effect of over 50% in size
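In this concentration-response screen, enzyme-free wells defined baseline while DMSO plates tracked drift. Each reaction combined TbPYK, substrate, compound and 130 uM ADP for 45 min at room temperature. Kinase-Glo Plus luminescence gave the signal.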
LmPK inh: qHTS Assay for Inhibitors of Leishmania Mexicana Pyruvate Kinase (LmPK) | purified LmPK, Kinase-Glo ATP luminescence, 1 h | Potency, µM (series often up to 57.5 µM), for inactives: at the top dose activity change, negative = inhibition, usual class: inhibitors | 0.37% of 290,000 active | AID 1721, 2009; also: potency is read from the fitted curve at half-maximal effect; % is scaled to controls: 0 for no effect and ±100 for the full control effect
Target sequence (Q27686 whole entry, looked up): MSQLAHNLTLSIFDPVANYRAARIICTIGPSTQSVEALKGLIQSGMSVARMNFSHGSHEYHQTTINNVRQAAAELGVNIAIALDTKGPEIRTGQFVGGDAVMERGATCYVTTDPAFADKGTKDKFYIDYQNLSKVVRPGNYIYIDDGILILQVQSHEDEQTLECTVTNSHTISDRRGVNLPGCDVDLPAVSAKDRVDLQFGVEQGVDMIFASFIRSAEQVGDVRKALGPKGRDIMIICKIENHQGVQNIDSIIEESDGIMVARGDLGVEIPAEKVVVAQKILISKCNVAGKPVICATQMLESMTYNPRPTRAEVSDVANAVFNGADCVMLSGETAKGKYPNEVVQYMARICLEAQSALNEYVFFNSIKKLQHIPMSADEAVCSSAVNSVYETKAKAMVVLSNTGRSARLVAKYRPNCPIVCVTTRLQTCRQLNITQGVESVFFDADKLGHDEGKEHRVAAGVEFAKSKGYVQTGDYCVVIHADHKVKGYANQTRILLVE
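Pyruvate kinase activity monitored as ATP production (luciferase luminescence). Conditions: 0.1 nM enzyme, 0.5 mM PEP, 0.1 mM ADP, 1 h, RT; normalized against uninhibited and no-enzyme wells.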
Giardia FBPA inh: qHTS Assay for Inhibitors of Fructose-1,6-bisphosphate Aldolase from Giardia Lamblia; A8B2U2; purified Giardia FBPA; Potency, µM (top dose mostly 59.6 µM), for the others: top-dose activity, negative = inhibition, hits mostly inhibitors; 0.71% of 290,000 active; also: potency is read from the fitted curve at half-maximal effect; % is scaled to controls: 0 for no effect and ±100 for the full control effect; nearly all actives have a fitted effect of over 55% in size
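40 nM FBPA preincubated 10 min at RT with compound (up to 57.5 uM final), then substrate plus GAPDH/TPI/NAD/arsenate coupling and diaphorase/resazurin added. Fluorescence read after 20 min at RT, 525/598 nm.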
Shiga toxin inh: A qHTS for Small Molecule Inhibitors of Shiga Toxin; 9.2% of 290,000 active; inhibition, % at 38.7 µM; Vero cells, Shiga toxin protein synthesis inhibition reporter; in the data active = inhibition mostly above about 28%, no sharp cut-off; inactive = mostly below about 43%; also: 0% is about no effect
Sm TGR block: qHTS Assay for the Inhibitors of Schistosoma Mansoni Peroxiredoxins; Schistosoma mansoni thioredoxin glutathione reductase (TGR), Q962Y6; 3% of 360,000 active; AID 485364, 2010; purified TGR, DTNB reduction, TNB absorbance 405 nm; Potency, µM (titrated, usually from 114 µM), for the others: at the top dose activity change, negative = inhibition, actives largely listed as inhibitors; also: potency is read from the fitted curve at half-maximal effect; % is scaled to controls: 0 for no effect and ±100 for the full control effect; nearly all actives have a fitted effect of over 60% in size
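Kinetic colorimetric format: TGR-catalysed, NADPH-driven DTNB reduction monitored via TNB absorbance. Enzyme dispensed at 20 nM; compound exposure 15 min at room temperature before reaction start.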
Cycloheximide cs: Cycloheximide Counterscreen for Small Molecule Inhibitors of Shiga Toxin | cell reporter, cycloheximide protein synthesis inhibition counterscreen | max response, % | 12% of 300,000 active | AID 2314, 2010; in the data active = max response mostly above about 13%, no sharp cut-off; inactive = mostly below about 14%; also: read at 38.3 µM for the half of the compounds with a filed dose; 0% is about no effect
Numbers without * were called inactive; ? = inconclusive; . = no result given; ! = not active in a repeat; [ ] = dose if it differs, or a comment. The sample as a whole holds a higher share of hits than the screen did. Unless noted, calls follow the shape of the dose curve; as a rule, active = well fitted curve in the direction sought with a large enough effect; inconclusive = small, poorly fitted or top-dose-only effect, or another doubt; inactive = no such curve, though single readings can be large; an effect the other way counts as inactive or inconclusive.

SMILES	Tb PYK inh	LmPK inh	Giardia FBPA inh	Shiga toxin inh	Sm TGR block	Cycloheximide cs
CN(C)c1ccc(N=Nc2cccc(F)c2)cc1	4%	-8%	-2%	96*	5%	41*
CCC(=O)Nc1cccc(C(=O)c2ccccc2)c1	-2%	-1%	5%	2	-2%	11*
O=C(CSc1nnc(SCc2ccccc2)s1)N/N=C/c1ccc(C(=O)O)cc1	-6%	-3%	11%	9	10%	-2
C/C(=N\NC(=O)c1ccccc1C)c1cccc([N+](=O)[O-])c1	-1%	-7%	-19%	10	5%	10
CCOC(=O)c1nc(SC)n(C)c1C(=O)OCC	-10%	1%	2%	-7	-2%	-3
O=C(CCc1ccccc1)NCc1nc2cccnc2n1Cc1ccc(F)cc1	0%	.	.	.	2%	.
Cc1c(NS(=O)(=O)c2cccs2)cccc1-c1nc2cccnc2s1	0%	2%	16%	22	5%	24*
CC(C)Oc1ccccc1C1C=C(C(=O)O)Nc2ncnn21 (stereo not drawn)	5%	.	.	.	-8%	.
Cc1ccc(C)c(SCC(=O)OCC(=O)NCCNC(=O)COC(=O)CSc2cc(C)ccc2C)c1	-2%	.	.	.	1%	.
Cc1cc(S(=O)(=O)N2CCN(Cc3noc(CCC(=O)N4CCCCC4)n3)CC2)ccc1F	1%	.	.	.	-16%	.
Cc1ccccc1CN1CCN(C(=O)CC(C)C)CC1	12%	24%	-29%	.	50µM*	-2
COC(=O)c1ccc(/C=N/NC(=O)c2ccccc2Cl)cc1	-17%	-7%	-1%	47*	-12%	42*
O=C(Nc1nnc(-c2ccncc2)s1)C1CCCO1 (stereo not drawn)	5%	2%	-15%	35*	-23%	17*
O=C(NNC(=S)Nc1ccc(F)cc1)c1cccc([N+](=O)[O-])c1	1%	-2%	6%	7	-9%	8
CC(=O)c1cccc(OCc2cc(C(=O)NCc3nc(C)c(C)s3)no2)c1	-5%	-1%	.	83*	-20%	40*
COc1ccc(/C=C/C(=O)Nc2ccccc2)cc1OC	-3%	-8%	-10%	127*	7%	36*
Cc1cccc(C=Nc2ccc3c(c2)oc2ccccc23)c1O	1%	-9%	-3%	98*	-5%	62*
O=C(Nc1ccc(C#Cc2ccccc2)cc1)C1CC1	-3%	0%	-3%	51*	-3%	44*
COC(=O)c1sccc1NC(=O)Nc1ccc(F)cc1	?	?	.	20	-1%	30*
CCOc1ccc(/C=C/c2nc(C#N)c(N3CCN(c4ccc(OC)cc4)CC3)o2)cc1	-3%	.	.	.	0%	.
Cc1ccc(NC(=S)NCCc2ccccc2)c(C)c1	1%	1%	3%	40	2%	17*
C=CCNC(=O)O/N=C/c1csc([N+](=O)[O-])c1	-4%	5%	-2%	32*	?	12
CN1CCN(C(=O)CSc2nc3ccc(NC(=O)c4ccccc4F)cc3s2)CC1	-2%	-1%	0%	24	-14%	14*
CCCCNC(=O)C1(C)CCCCN1C(=O)c1ccc2sccc2c1 (stereo not drawn)	0%	.	.	.	.	.
COc1ccc(OC)c(CNS(=O)(=O)c2c(C(=O)N3CCC(C)CC3)c(C)n(C)c2C)c1	2%	.	.	.	0%	.
SMILES	Tb PYK inh	LmPK inh	Giardia FBPA inh	Shiga toxin inh	Sm TGR block	Cycloheximide cs
O=C(Nc1nc(-c2ccccn2)cs1)C1CCCC1	-15%	-15%	-25%	100*	-9%	57*
COCCNC(=O)c1noc2c1CCc1cc(OC)ccc1-2	-16%	0%	4%	66	27%	35*
CCOc1ccc(N(CC)S(=O)(=O)N2CCCC(C(=O)NCCc3ccccc3OC)C2)cc1 (stereo not drawn)	-2%	.	.	.	2%	.
O=C(CCl)N=c1sccn1Cc1ccc(Cl)cc1Cl	-1%	9%	1%	18	13µM*	28*
CCN1C(=O)[C@H]2[C@@H]3[C@H](O)[C@H](O)CC(=O)[C@H]3CC[C@H]2C1=O	.	.	2%[12.9 µM]	.	.	.
CCn1cnc2c(=O)oc3ccc(S(=O)(=O)Nc4ccc(OC)cc4)cc3c21	-9%	.	.	.	2%	.
Cc1ccc(Nc2nc(-c3ccc(C)cc3)c(CC(=O)O)s2)cc1	-12%	5%	-20%	79	?	14*
CCOc1ccc(NC(=O)C(c2ccccn2)N(C(=O)CCl)c2ccc(OC)cc2)cc1 (stereo not drawn)	-18%	3%	7.1µM*	77*	45µM*	55*
CC(=O)Nc1sc(/C(C#N)=C/c2ccc(Cl)c(Cl)c2)nc1-c1ccc(C)cc1	4%	-4%	-6%	-6	-8%	-2
CCN(C(=O)Cn1ncc2c(=O)oc3ccc(C)cc3c21)c1cc(OC)ccc1OC	0%	.	.	.	0%	.
CCN(CC)c1cc2c(cc1F)c(=O)c(S(=O)(=O)c1cccc(C)c1)cn2C	0%	.	.	.	17%	.
COc1ccc(OC)c(C2C(C(=O)N3CCCCC3)=C(C)Nc3nc4ccccc4n32)c1 (stereo not drawn)	-4%	.	.	.	7%	.
COc1ccc(C2=Cc3ccccc3C(CC(=O)C3CC3)N2c2ccc(-c3cc(OC)c(OC)c(OC)c3)cc2)cc1 (stereo not drawn)	8%	.	.	.	.	.
CC[C@H](C)[C@H](N)C(=O)N[C@H]1CCC(=O)NCC(C(=O)N[C@@H](Cc2ccc(O)cc2)C(=O)N[C@@H](CCCNC(=N)N)C(=O)N[C@@H](CC(C)C)C(=O)N[C@@H](CCCNC(=N)N)C(=O)N[C@@H](Cc2ccc(O)cc2)C(N)=O)NC(=O)[C@@H]2CCCN2C(=O)[C@@H](NC(=O)[C@@H](N)[C@@H](C)CC)CCC(=O)NCC(C(=O)N[C@@H](Cc2ccc(O)cc2)C(=O)N[C@@H](CCCNC(=N)N)C(=O)N[C@@H](CC(C)C)C(=O)N[C@@H](CCCNC(=N)N)C(=O)N[C@@H](Cc2ccc(O)cc2)C(N)=O)NC(=O)[C@@H]2CCCN2C1=O (stereo partly drawn)	.	.	-2%	11	.	-10
CCN1C(=O)N(CC)C(=O)C2(Cc3ccccc3N3CCN(c4ccccc4)CC32)C1=O (stereo not drawn)	-1%	7%	-14%	70*	45µM*	36*
CC(C)c1ccc2c(c1)NC(c1ccc(F)cc1)=NC(c1cccs1)=N2	1%	.	.	.	-2%	.
c1ccc(CCCNc2ncnc3nc[nH]c23)cc1	-10%	-5%	-8%	37	-2%	27*
O=C(c1ccccc1)c1ccc(Oc2ccc([N+](=O)[O-])cc2[N+](=O)[O-])cc1	1%	.	.	.	.	.
